Screening results deposited in PubChem by Center for Chemical Genomics, University of Michigan.
Shown is part of a subset that was picked to be rich in hits.
Dicer inh = inhibitors of human Dicer processing of pre-microRNA; Q9UPY3; cat-ELCCA pre-miR-21 Dicer processing, chemiluminescence; active compounds read high; z-score at 25 µM; 47,000 tested, 6% active; in the data active means z-score above about 3, passing the limit was not always enough;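 further: plate controls were vehicle for no effect and no enzyme for full effect; higher signal means more uncleaved substrate so more Dicer inhibition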
Target sequence (Q9UPY3 whole entry, looked up): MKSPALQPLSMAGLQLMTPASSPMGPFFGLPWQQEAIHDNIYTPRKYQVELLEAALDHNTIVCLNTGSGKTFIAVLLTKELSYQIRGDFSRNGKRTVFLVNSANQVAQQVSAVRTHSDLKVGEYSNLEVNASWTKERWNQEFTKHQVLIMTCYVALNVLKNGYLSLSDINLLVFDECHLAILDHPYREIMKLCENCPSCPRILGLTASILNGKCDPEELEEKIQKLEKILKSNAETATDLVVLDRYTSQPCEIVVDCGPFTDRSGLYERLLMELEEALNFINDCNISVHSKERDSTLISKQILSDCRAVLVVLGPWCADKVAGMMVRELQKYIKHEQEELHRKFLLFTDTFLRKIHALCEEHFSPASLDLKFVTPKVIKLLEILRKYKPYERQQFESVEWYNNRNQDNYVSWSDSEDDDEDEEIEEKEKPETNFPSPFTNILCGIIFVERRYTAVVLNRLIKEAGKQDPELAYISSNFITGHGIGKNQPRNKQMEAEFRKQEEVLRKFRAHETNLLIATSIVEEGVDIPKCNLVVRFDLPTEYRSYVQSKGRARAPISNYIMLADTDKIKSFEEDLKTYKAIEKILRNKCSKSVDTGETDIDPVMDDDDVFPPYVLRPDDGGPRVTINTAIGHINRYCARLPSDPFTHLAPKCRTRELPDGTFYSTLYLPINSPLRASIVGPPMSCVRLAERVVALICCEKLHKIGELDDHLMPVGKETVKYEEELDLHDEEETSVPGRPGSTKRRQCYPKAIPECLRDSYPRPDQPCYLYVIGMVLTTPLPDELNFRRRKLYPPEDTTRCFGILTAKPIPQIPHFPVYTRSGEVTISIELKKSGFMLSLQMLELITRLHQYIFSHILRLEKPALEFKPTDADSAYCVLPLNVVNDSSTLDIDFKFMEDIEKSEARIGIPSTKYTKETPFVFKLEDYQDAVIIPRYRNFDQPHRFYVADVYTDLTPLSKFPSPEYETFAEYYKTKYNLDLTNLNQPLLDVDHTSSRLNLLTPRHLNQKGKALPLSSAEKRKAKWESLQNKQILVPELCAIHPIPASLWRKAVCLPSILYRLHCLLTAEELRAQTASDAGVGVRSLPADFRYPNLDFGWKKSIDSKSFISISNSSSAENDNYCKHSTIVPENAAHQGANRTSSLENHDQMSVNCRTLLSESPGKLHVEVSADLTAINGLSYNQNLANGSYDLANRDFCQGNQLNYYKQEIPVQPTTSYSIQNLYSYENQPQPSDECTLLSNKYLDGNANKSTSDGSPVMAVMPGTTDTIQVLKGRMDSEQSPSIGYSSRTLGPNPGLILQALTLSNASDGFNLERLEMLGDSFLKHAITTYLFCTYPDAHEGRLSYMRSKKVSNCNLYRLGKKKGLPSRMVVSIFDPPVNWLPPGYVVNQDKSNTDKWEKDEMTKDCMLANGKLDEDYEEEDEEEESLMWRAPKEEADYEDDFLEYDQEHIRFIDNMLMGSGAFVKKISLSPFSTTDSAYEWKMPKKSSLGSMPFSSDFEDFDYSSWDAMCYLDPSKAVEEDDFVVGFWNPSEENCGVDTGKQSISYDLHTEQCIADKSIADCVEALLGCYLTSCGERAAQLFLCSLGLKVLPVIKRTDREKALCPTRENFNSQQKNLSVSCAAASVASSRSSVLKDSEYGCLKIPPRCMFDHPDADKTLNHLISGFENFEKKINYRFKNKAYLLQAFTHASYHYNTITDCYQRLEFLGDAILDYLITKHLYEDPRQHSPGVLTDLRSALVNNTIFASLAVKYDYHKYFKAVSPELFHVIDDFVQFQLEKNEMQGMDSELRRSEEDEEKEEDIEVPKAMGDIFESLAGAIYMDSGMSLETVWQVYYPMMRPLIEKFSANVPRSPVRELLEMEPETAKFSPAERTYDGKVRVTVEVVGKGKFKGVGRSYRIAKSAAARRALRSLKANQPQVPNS
Active calls of the source: *.

SMILES | Dicer inh
CCCCOC(=O)c1ccc2c(c1)C(=O)NC2=O | 1.5
Cc1nnc(SCC(=O)Nc2sc3c(c2C(=O)OC(C)C)CCCC3)s1 | 0.07
COC(=O)C1=C(C(=O)c2ccc(C)cc2)C(c2ccccc2OC)n2nnnc2N1 (configuration not stated) | 0.5
COc1ccc(-c2nnc3c4ccccc4c(C)nn23)cc1S(=O)(=O)N1CCCC1 | 5.5*
COCCCn1c(-c2ccc(C(C)(C)C)cc2)n[nH]c1=S | 1.1
O=C(O)c1ccccc1-c1c2ccc3cc(O)ccc3c2oc2c1ccc1cc(=O)ccc12 | 4.3*
Cc1ccc(CSc2nnc(CCN)o2)cc1 | -0.32
COc1ccc(C2CC(c3ccc(Cl)cc3)Nc3nc(N)nn32)cc1OC (configuration not stated) | -1.2
CSc1sc(-c2ccnc(SCc3c(Cl)cccc3Cl)n2)c2c1C(=O)CCC2 | 3.5*
Cc1ccc(C)c(C2Nc3ccccc3NC3=C2C(=O)CC(c2cccs2)C3)c1 (configuration not stated) | 3.4*
O=C1C2C3c4ccccc4C(c4ccccc43)C2C(=O)N1c1ccncc1 (configuration not stated) | 0.19
ONC=Nc1cc(Cl)c(-n2cccc2)cc1Cl | -0.78
Cc1ccc(CNc2ccc(N3CCOCC3)cc2)s1 | 4*
Cc1ccc(S(=O)(=O)CCSC2=CC(=O)CC(C)(C)S2)cc1 | -3.2
N#C/C(=C\Nc1ccc(F)cc1)C(=O)C1CC1 | 0.98
Cc1nc2cc(NCc3ccco3)ccc2n1C | 1.9
O=C(COc1ccc(Cl)cc1)N(Cc1cccs1)C1CCS(=O)(=O)C1 (configuration not stated) | 0.47
COc1ccccc1-c1coc2cc(OCCc3ccccc3)ccc2c1=O | 2
N#C/C(=C\Nc1ccc(Cl)cn1)S(=O)(=O)c1ccc(Cl)cc1 | 1.2
Cc1ccc(Nc2cc(-c3ccccc3)nc3ncnn23)cc1 | 3.2*
Cc1occc1-c1nnc(SCCC(=O)O)o1 | 1.4
CC1=CC(C)(C)N(C(=O)NC2CCCCC2)c2cc(C)ccc21 | -0.28
CSc1sc(Br)c2c1/C(=N/OC(=O)c1ccccc1Cl)CC(C)(C)C2 | -0.22
CC1=C(C(=O)OC2CCCC2)C(c2ccccc2)C2=C(CC(c3ccccc3)CC2=O)N1 (configuration not stated) | 3.1*
CS(=O)(=N/C=C(\C#N)S(=O)(=O)c1ccc(C(F)(F)F)cn1)c1ccc(Oc2ccc([N+](=O)[O-])cn2)cc1 (configuration not stated) | 0.08
SMILES | Dicer inh
CN(C)c1nc(Oc2ccc(=O)n(C)n2)nc(N2CCOCC2)n1 | -1
COC(=O)/C=C1\SC(=Nc2ccc(C)c(C)c2)N(c2ccc(C)c(C)c2)C1=O | -1.8
Cc1cc2n(n1)C(c1cccc(O)c1O)Nc1c(C)cccc1-2 (configuration not stated) | 2.3
COC(=O)C1=C(C)NC2=C(C(=O)CC(c3ccccc3)C2)C1c1ccccn1 (configuration not stated) | 2.3
CC1CN(c2ccc(Br)cc2)c2nc3c(c(=O)n(CCCO)c(=O)n3C)n2C1 (configuration not stated) | 0.9
CCSc1nc2c(c(=O)n1CC)C1(CCCC1)Cc1ccccc1-2 | 1.3
N#Cc1cn(C2CC2)c(=O)n(Cc2ccccc2)c1=O | 0.8
Cc1ccccc1Cn1c(SCc2nn[nH]n2)nc2c1c(=O)n(C)c(=O)n2C | 3.5*
CC1(C)Cc2c(c(N3CCOCC3)nc3sc4c(=O)n(-c5ccc(Cl)cc5)cnc4c23)CO1 | 0.66
Nc1cc(C(F)(F)F)ccc1N1CCCCC1 | -0.13
COC(CN(C)c1ncnc2sccc12)OC | -0.56
CCOc1ccc(NC2CC(=O)N(c3ccc(OC)cc3OC)C2=O)cc1 (configuration not stated) | -1.9
CCOC(=O)c1c(C)n(C)c2ccc(O)cc12 | 1.5
Cc1ccc(Cn2ccc(NC(=O)c3cc4n(n3)C(C(F)(F)F)CC(c3ccco3)N4)n2)cc1 (configuration not stated) | 0.9
COC(=O)c1ccccc1NC(=S)N(N)CCO | -0.19
FC(F)(F)c1cc(Nc2nc(-c3cc(-c4ccccc4)no3)cs2)cc(C(F)(F)F)c1 | 0.65
Cc1ccc2nc(SCC(N)=O)nc(C)c2c1 | -0.42
O=C(O)c1cccnc1 | 1.2
O=C(c1ccco1)N1CCN(C2CC(=O)N(c3cccc(Cl)c3)C2=O)CC1 (configuration not stated) | -2.2
O=C(Nc1ccccc1F)C1Sc2nnc(-c3ccccc3)n2NC1c1ccccc1 (configuration not stated) | 3
COc1ccc2nc3ccccc3c(N)c2c1 | 4*
CCC(=O)N1c2ccccc2C(N(C(=O)c2ccco2)c2ccccc2)CC1C (configuration not stated) | 0.95
CCc1ccccc1N1C(=O)C2C3c4ccccc4C(CO)(c4ccccc43)C2C1=O (configuration not stated) | 1.6
CCOC(=O)CN1C(=O)C(=O)c2ccccc21 | 4.6*
